High-throughput results deposited in PubChem BioAssay by National Center for Advancing Translational Sciences (NCATS).
Pf Dd2 growth = inhibitors of Plasmodium falciparum Dd2 growth | Potency, µM (titrated, usually from 28.9 µM), without a hit: at the highest dose activity, negative = inhibition, usual class: inhibitors | P. falciparum Dd2 growth, SYBR Green, 72 h | 120,000 tested, 4.3% active | AID 1347417; active = well fitted inhibition curve with a large enough effect;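 note: plate controls were DMSO vehicle for no effect and reference drug for full effect; nearly all actives have a fitted effect of over 65% in size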
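Readout: SYBR Green fluorescence, 485 nm excitation, 535 nm emission, after ~16 h lysis at 37C. Before that, Dd2-infected red cells (2.5% hematocrit) grew 72 h with compound, 29 uM top final concentration.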
Active calls of the source: *; i = inactive; [ ] = dose if it differs, or a comment. Only a selection was taken, and hits are over-represented in it overall. Potency is the fitted concentration of half-maximal effect.

SMILES | Pf Dd2 growth
COCCN1C(=O)[C@H]2CN(Cc3ccc(F)c(F)c3)C[C@H]2C1=O | -2%
O=C(c1ccc2c(c1)N(Cc1ccc(F)cc1)C(=O)c1ccccc1S2(=O)=O)N1CCN(Cc2ccccc2)CC1 | i
CN1CC(c2ccccc2)CC2(CCN(C(=O)c3ccccc3)CC2)C1 (stereo not drawn) | i
CN(C(=O)c1ccc(F)cc1)C1CCOc2ccccc21 (stereo not drawn) | i
O=C(c1ccc(F)cc1)N1C[C@@H]2C[C@H](C1)c1ccc(-c3cncnc3)c(=O)n1C2 | -13%[44.1 µM]
COc1ccc(C2C(C(N)=O)=C(C)Nc3nc(-c4ccccc4Cl)nn32)cc1 (stereo not drawn) | -22%
COc1ccc(C(=O)N2CC[C@@H]3COCCN(C)[C@@H]3C2)c(OC)c1 | i
COC(=O)c1ccc2nc(C[C@@H]3C[C@@H](C(C)C)[C@H](CNC(=O)c4cccnc4)C=C3C)[nH]c2c1 | 7.9µM*
COc1ccccc1CC(=O)N1CCCc2ncc(C(=O)N3CCC(OC)CC3)cc21 | 1%[44.1 µM]
Cc1noc(C)c1S(=O)(=O)N1CCC(N(CCC(C)C)C2CCOCC2)CC1 | 13µM*
Cn1ccc2c(C(=O)NCc3cccnc3)nc(Nc3ccccc3)cc21 | -3%[44.1 µM]
CCOC(=O)N1CCc2c(sc3c2c(=O)n(-c2ccc(CC)cc2)c(=O)n3Cc2ccc(F)cc2Cl)C1 | 10µM*
Cc1cccc(CN2CCCCC23Cc2ccccc2CNC3=O)n1 (stereo not drawn) | 10µM*
CC(=O)c1ccc(NC(=O)O[C@@H]2CO[C@H]3[C@@H]2OC[C@@H]3n2nnnc2SCc2ccco2)cc1 | 6.3µM*
CCc1ccc(C(=O)N2CCc3[nH]nc(C(=O)NCCCc4ccccc4)c3C2)cc1 | i
COC(=O)[C@@H]1Cc2c([nH]c3ccccc23)[C@H]2C[C@@H](NC[C@H]3CCCO3)C[C@@H](c3ccccc3F)N21 | -9%
COc1ccc(-c2nc3sc(CCNC(=O)Cc4ccc(Cl)cc4)c(C)n3n2)cc1 | 6%
CN1CCN(C(=O)CC[C@@H]2CNC(=O)[C@@H]3C[C@H](NC(=O)c4ccccc4)CN23)CC1 | 8%[44.1 µM]
COc1cc(NC(=O)Cn2c(-c3ccccc3)nc(C)c(CCO)c2=O)cc(OC)c1OC | -16%
COc1ccc(-c2cc3ncc(C(=O)c4cc([N+](=O)[O-])ccc4O)cn3n2)cc1 | -4%
Cc1ccc(-n2nc3c(N4CCC(C(=O)NCCc5ccccc5C)CC4)nnc(C)c3c2C)cc1 | 8.9µM*
CCOc1ccc(-c2cc3nc(C4CCN(C(=O)OC(C)(C)C)CC4)c(C(=O)Nc4ccc(C)cc4C)cn3n2)cc1 | 8.9µM*
CC1=C[C@@H](CN(C)CCO)[C@H](C(C)C)C[C@H]1Cc1nnc(-c2ccccc2F)o1 | 13µM*
CCOc1ccc(NC(=O)N(Cc2c[nH]c3ccccc23)C2CCCCC2)cc1 | -30%
Cc1ccc(CNC(=O)C2CCCN(c3cnn(Cc4ccccc4)c(=O)c3)C2)o1 (stereo not drawn) | i
SMILES | Pf Dd2 growth
O=C(CCC[C@@H]1[C@H]2CCCN3CCC[C@@H](CN1C(=O)C1(c4ccccc4)CC1)[C@@H]23)NCC1CC1 | 13µM*
COc1ccccc1-c1ccc2ncc(Nc3ccc(CCO)cc3)n2n1 | i
CN(Cc1cccc2ccccc12)Cc1cccn1C | i
COCCOc1ccc2c(n1)CCN(C(=O)C1(c3ccccc3)CC1)C2 | -9%
Cc1cc(C(=O)N2CC3CC(C2)[C@H]2CCCC(=O)N2C3)n(C)n1 (stereo partly drawn) | 14%
CC(C)CCNC(=O)N1CCC2(CC1)C(=O)N(C)c1ccccc12 | -15%
CCc1n[nH]c(CC2CCN(C(=O)C3CCC3)CC2)n1 | 8%
O=[S+]([O-])(c1cccs1)N1CCn2c(nnc2-c2ccncc2)C1 | 12%
CC(C)CCN(C)Cc1ccc(-c2ccccc2)cc1 | 8.9µM*
O=C(NC(=O)c1ccccc1)Nc1ccc(-n2nc(C(F)(F)F)cc2C(F)(F)F)cc1 | -5%
Cc1ccc2c(C)c(C(=O)N3C[C@@H](CN4CCC(O)CC4)[C@@H](CO)C3)oc2c1 | 15%
CCOC(=O)Cn1c(=O)n(CC2CCCO2)c2nc(-c3ccccc3Cl)nc(C(N)=O)c21 (stereo not drawn) | 6%
CCOc1ccc(C2C(C(=O)Nc3ccccc3)=C(C)Nc3nc(-c4ccccc4Cl)nn32)cc1OC (stereo not drawn) | 8.9µM*
CC(=O)N1CCOc2cc(S(=O)(=O)NC(C)c3ccccc3)c(Cl)cc21 (stereo not drawn) | 3%
O=C(Nc1cccc(-n2cccn2)c1)C1CCCN1S(=O)(=O)c1cccs1 (stereo not drawn) | -24%
O=C(Cn1c(-c2cccs2)cc2ccccc21)N1CCN(c2ccc(Cl)cc2)CC1 | 8%
COCCOCC1(CNC(=O)c2nc3ccccc3[nH]2)C[C@@H](O)[C@@H](O)C1 (stereo partly drawn) | -4%[44.1 µM]
CCCCn1cc(S(=O)(=O)c2ccc(OC)cc2)c(=O)c2cc(F)c(F)cc21 | 1%
CCC(=O)C1=C(c2cccc(OC)c2)N(C(=O)CC)n2c(nnc2C2CCCCC2)S1 | 2.8µM*
Cc1c(Cl)cccc1-n1ncc(C(=O)N2CCOCC2)c1C1CCN(C(=O)OC(C)(C)C)CC1 | -6%
Cc1ccccc1C1CCCN(C(=O)CCC2(Cc3ccc(F)cc3)CCC(=O)N2)C1 (stereo not drawn) | -3%
O=C(NCCCN1CCOCC1)c1cccnc1N1CC2CC(C1)[C@H]1CCCC(=O)N1C2 (stereo partly drawn) | -7%
COc1ccc2ccc(OCc3nc(C(=O)N4CCNC(=O)C4C)co3)cc2c1 (stereo not drawn) | 9%
COCC(=O)Nc1nc2c(s1)C[C@@H]1[C@](C)(CO)[C@H](O)CC[C@@]1(C)[C@@H]2CC(=O)NC(C)C | i
